According to PubChem BioAssay (NCATS):
Inconclusive results are not listed. A call without a number means that no potency is given here. The source made the active and inactive calls. Calls come from the whole dose curve; as a rule, active = well fitted inhibition curve with a large enough effect; inconclusive = small, poorly fitted or top-dose-only effect; inactive = flat fitted curve, though single readings scatter.

What was measured:
Experiment in all cases: qHTS profiling for inhibitors of Plasmodium falciparum proliferation (AID 504749); note: nearly all actives have a fitted effect of over 60% in size
Conditions in all cases: P. falciparum in erythrocytes, SYBR Green DNA, 72 h; series mostly up to 28.7 µM
CP185 = tested on: CP185
How it was run: (§1)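 Infected RBCs, 0.3% parasitemia/2.5% Hct final; cpd 72 h, 37 C, 5% CO2; lysis buffer with saponin/triton/SYBR Green I, o/n RT dark; FI 485/535; norm. to artemisinin (0.29 uM) and DMSO.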

CP191 = tested on: CP191
How it was run: as §1

CP192 = tested on: CP192
How it was run: as §1

CP194 = tested on: CP194
How it was run: as §1

CP201 = tested on: CP201
How it was run: as §1

CP211 = tested on: CP211
How it was run: as §1

CP215 = tested on: CP215
How it was run: as §1

CP217 = tested on: CP217
How it was run: as §1

CP237 = tested on: CP237
How it was run: as §1

CP238 = tested on: CP238
How it was run: as §1

CP247 = tested on: CP247
How it was run: as §1

CP250 = tested on: CP250
How it was run: as §1

CP252 = tested on: CP252
How it was run: as §1

CP256 = tested on: CP256
How it was run: as §1

CP260 = tested on: CP260
How it was run: as §1

CP262 = tested on: CP262
How it was run: as §1

CP265 = tested on: CP265
How it was run: as §1

CP266 = tested on: CP266
How it was run: as §1

CP268 = tested on: CP268
How it was run: as §1

CP203 = tested on: CP203
How it was run: as §1
Potency is the fitted concentration of half-maximal effect.

## Cn1c(CCCC(=O)O)nc2cc(N(CCCl)CCCl)ccc21
CP185
  Potency: inactive
CP191
  Potency: inactive
CP192
  Potency: inactive
CP194
  Potency: inactive
CP201
  Potency: inactive
CP211
  Potency: inactive
CP215
  Potency: inactive
CP217
  Potency: inactive
CP237
  Potency: inactive
CP238
  Potency: inactive
CP247
  Potency: inactive
CP250
  Potency: inactive
CP252
  Potency: inactive
CP256
  Potency: inactive
CP260
  Potency: inactive
CP262
  Potency: inactive
CP265
  Potency: inactive
CP266
  Potency: inactive
CP268
  Potency: inactive

## Oc1ccccc1-c1ccccc1
CP185
  Potency: inactive
CP191
  Potency: inactive
CP192
  Potency: inactive
CP194
  Potency: inactive
CP201
  Potency: inactive
CP203
  Potency: inactive
CP211
  Potency: inactive
CP215
  Potency: inactive
CP217
  Potency: inactive
CP237
  Potency: inactive
CP238
  Potency: inactive
CP247
  Potency: inactive
CP250
  Potency: inactive
CP252
  Potency: inactive
CP256
  Potency: inactive
CP260
  Potency: inactive
CP262
  Potency: inactive
CP265
  Potency: inactive
CP266
  Potency: inactive
CP268
  Potency: inactive

## CC(C)CC(N(C)C)C1(c2ccc(Cl)cc2)CCC1 (centres undefined)
CP185
  Potency: inactive
CP191
  Potency: inactive
CP192
  Potency: inactive
CP194
  Potency: inactive
CP201
  Potency: inactive
CP203
  Potency: inactive
CP211
  Potency: inactive
CP215
  Potency: inactive
CP217
  Potency: inactive
CP237
  Potency: inactive
CP238
  Potency: inactive
CP247
  Potency: inactive
CP250
  Potency: inactive
CP252
  Potency: inactive
CP256
  Potency: inactive
CP260
  Potency: inactive
CP262
  Potency: inactive
CP265
  Potency: inactive
CP266
  Potency: inactive
CP268
  Potency: inactive

## Clc1ccc(COC(Cn2ccnc2)c2ccc(Cl)cc2Cl)cc1 (centres undefined)
CP185
  Potency: 8.91 µM (active)
CP191
  Potency: 3.16 µM (active)
CP192
  Potency: 6.01 µM (active)
CP194
  Potency: 6.75 µM (active)
CP201
  Potency: 15.1 µM (active)
CP211
  Potency: 9.53 µM (active)
CP215
  Potency: 4.78 µM (active)
CP217
  Potency: 2.51 µM (active)
CP237
  Potency: 1.26 µM (active)
CP238
  Potency: 6.31 µM (active)
CP247
  Potency: 3.16 µM (active)
CP250
  Potency: 5.01 µM (active)
CP252
  Potency: 3.98 µM (active)
CP256
  Potency: 7.08 µM (active)
CP260
  Potency: 2.51 µM (active)
CP262
  Potency: 4.78 µM (active)
CP265
  Potency: 2.51 µM (active)
CP268
  Potency: 15.1 µM (active)

## NCC(O)c1ccc(O)cc1 (centres undefined)
CP185
  Potency: inactive
CP191
  Potency: inactive
CP192
  Potency: inactive
CP194
  Potency: inactive
CP201
  Potency: inactive
CP211
  Potency: inactive
CP215
  Potency: inactive
CP217
  Potency: inactive
CP237
  Potency: inactive
CP238
  Potency: inactive
CP247
  Potency: inactive
CP250
  Potency: inactive
CP252
  Potency: inactive
CP256
  Potency: inactive
CP260
  Potency: inactive
CP262
  Potency: inactive
CP265
  Potency: inactive
CP268
  Potency: inactive

## Oc1cccc2cccnc12
CP185
  Potency: inactive
CP191
  Potency: inactive
CP192
  Potency: inactive
CP194
  Potency: inactive
CP201
  Potency: inactive
CP203
  Potency: inactive
CP211
  Potency: inactive
CP215
  Potency: inactive
CP217
  Potency: inactive
CP237
  Potency: inactive
CP238
  Potency: inactive
CP247
  Potency: inactive
CP250
  Potency: inactive
CP252
  Potency: inactive
CP256
  Potency: inactive
CP260
  Potency: inactive
CP262
  Potency: inactive
CP265
  Potency: inactive
CP266
  Potency: inactive
CP268
  Potency: inactive

## CC(C)=CC1C(C(=O)OCc2cccc(Oc3ccccc3)c2)C1(C)C (centres undefined)
CP185
  Potency: inactive
CP191
  Potency: inactive
CP192
  Potency: inactive
CP194
  Potency: inactive
CP201
  Potency: inactive
CP211
  Potency: inactive
CP215
  Potency: inactive
CP217
  Potency: inactive
CP237
  Potency: inactive
CP238
  Potency: inactive
CP247
  Potency: inactive
CP250
  Potency: inactive
CP252
  Potency: inactive
CP256
  Potency: inactive
CP262
  Potency: inactive
CP265
  Potency: inactive
CP266
  Potency: inactive
CP268
  Potency: inactive

## O=c1[nH]c2ccccc2n1C1CCN(CCCC(c2ccc(F)cc2)c2ccc(F)cc2)CC1
CP185
  Potency: inactive
CP192
  Potency: inactive
CP201
  Potency: inactive
CP215
  Potency: 13.5 µM (active)
CP217
  Potency: inactive
CP237
  Potency: 7.94 µM (active)
CP238
  Potency: inactive
CP247
  Potency: inactive
CP250
  Potency: inactive
CP252
  Potency: inactive
CP260
  Potency: 12.6 µM (active)
CP262
  Potency: inactive
CP265
  Potency: inactive
CP266
  Potency: inactive
CP268
  Potency: inactive

## NP(N)(=O)NC(=O)c1ccc(F)cc1
CP191
  Potency: inactive
CP192
  Potency: inactive
CP194
  Potency: inactive
CP201
  Potency: inactive
CP203
  Potency: inactive
CP211
  Potency: inactive
CP215
  Potency: inactive
CP217
  Potency: inactive
CP237
  Potency: inactive
CP238
  Potency: inactive
CP247
  Potency: inactive
CP250
  Potency: inactive
CP252
  Potency: inactive
CP256
  Potency: inactive
CP260
  Potency: inactive
CP262
  Potency: inactive
CP265
  Potency: inactive
CP266
  Potency: inactive
CP268
  Potency: inactive

## CCN(C(C)=O)c1cccc(-c2ccnc3c(C#N)cnn23)c1
CP185
  Potency: inactive
CP191
  Potency: inactive
CP194
  Potency: inactive
CP201
  Potency: inactive
CP211
  Potency: inactive
CP215
  Potency: inactive
CP217
  Potency: inactive
CP237
  Potency: inactive
CP238
  Potency: inactive
CP247
  Potency: inactive
CP250
  Potency: inactive
CP252
  Potency: inactive
CP256
  Potency: inactive
CP260
  Potency: inactive
CP262
  Potency: inactive
CP265
  Potency: inactive
CP266
  Potency: inactive
CP268
  Potency: inactive

## CC(C)(C)NCC(O)c1cc(Cl)c(N)c(Cl)c1 (centres undefined)
CP201
  Potency: inactive
CP211
  Potency: inactive
CP217
  Potency: inactive
CP237
  Potency: 7.94 µM (active)
CP247
  Potency: inactive
CP250
  Potency: inactive
CP256
  Potency: inactive
CP266
  Potency: inactive
CP268
  Potency: inactive

## CCCC1CCCCN1 (centres undefined)
CP185
  Potency: inactive
CP191
  Potency: inactive
CP192
  Potency: inactive
CP194
  Potency: inactive
CP201
  Potency: inactive
CP215
  Potency: inactive
CP217
  Potency: inactive
CP237
  Potency: inactive
CP238
  Potency: inactive
CP252
  Potency: inactive
CP256
  Potency: inactive
CP260
  Potency: inactive
CP262
  Potency: inactive
CP265
  Potency: inactive
CP268
  Potency: inactive

## C[C@]12C/C(=C/O)C(=O)C[C@@H]1CC[C@@H]1[C@@H]2CC[C@@]2(C)[C@H]1CC[C@]2(C)O
CP185
  Potency: inactive
CP192
  Potency: inactive
CP194
  Potency: inactive
CP201
  Potency: inactive
CP211
  Potency: inactive
CP215
  Potency: inactive
CP217
  Potency: inactive
CP237
  Potency: inactive
CP238
  Potency: inactive
CP250
  Potency: inactive
CP252
  Potency: inactive
CP256
  Potency: inactive
CP260
  Potency: inactive
CP262
  Potency: inactive
CP265
  Potency: inactive
CP266
  Potency: inactive
CP268
  Potency: inactive

## CCC(COC(=O)c1cc(OC)c(OC)c(OC)c1)(c1ccccc1)N(C)C (centres undefined)
CP185
  Potency: inactive
CP191
  Potency: inactive
CP192
  Potency: inactive
CP194
  Potency: inactive
CP201
  Potency: inactive
CP211
  Potency: inactive
CP215
  Potency: inactive
CP217
  Potency: inactive
CP238
  Potency: inactive
CP247
  Potency: inactive
CP250
  Potency: inactive
CP252
  Potency: inactive
CP256
  Potency: inactive
CP260
  Potency: inactive
CP262
  Potency: inactive
CP265
  Potency: inactive
CP266
  Potency: inactive
CP268
  Potency: inactive

## Fc1ccc(C(OCCN2CCN(CCCc3ccccc3)CC2)c2ccc(F)cc2)cc1
CP185
  Potency: 10 µM (active)
CP191
  Potency: 10 µM (active)
CP211
  Potency: 13.5 µM (active)
CP217
  Potency: 8.91 µM (active)
CP237
  Potency: 10 µM (active)
CP238
  Potency: 12.6 µM (active)
CP247
  Potency: 10 µM (active)
CP252
  Potency: 11.2 µM (active)
CP260
  Potency: 10 µM (active)
CP262
  Potency: inactive
